High-throughput results deposited in PubChem by several laboratories.
CYP2C19 inh – inhibitors of human CYP2C19 | P33261 | CYP2C19 Supersomes, luciferin-H EGE luminescence, 30 min | inhibition, % at 5 µM | 21% of 96,000 active | AID 778;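 active = CYP2C19 inhibition above a set limit at 5 µM in the primary screen, cut at about 50% in these data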;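 also: plate controls were negative control wells for no effect and 2.5 mM tranylcypromine positive control for full effect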
Target sequence (P33261 whole entry, looked up): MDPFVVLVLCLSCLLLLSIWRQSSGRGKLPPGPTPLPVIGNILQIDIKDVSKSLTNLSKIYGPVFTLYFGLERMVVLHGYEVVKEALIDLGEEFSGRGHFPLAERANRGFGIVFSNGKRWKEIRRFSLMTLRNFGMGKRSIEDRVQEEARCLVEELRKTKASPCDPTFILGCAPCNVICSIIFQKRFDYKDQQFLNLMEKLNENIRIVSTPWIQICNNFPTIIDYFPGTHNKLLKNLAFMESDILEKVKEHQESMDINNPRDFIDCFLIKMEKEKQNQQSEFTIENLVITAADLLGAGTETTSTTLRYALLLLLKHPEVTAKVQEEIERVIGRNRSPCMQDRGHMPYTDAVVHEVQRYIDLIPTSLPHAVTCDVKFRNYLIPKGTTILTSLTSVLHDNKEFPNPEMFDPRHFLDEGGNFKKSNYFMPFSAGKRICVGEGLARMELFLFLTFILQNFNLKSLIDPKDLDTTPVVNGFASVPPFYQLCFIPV
Measles CPE – protection of cells from measles virus; 1.5% of 140,000 active; Measles virus-infected cells, CPE protection, absorbance; AID 841; protection (pct of control), % at 4 µM; in the data active = protection mostly above about 24%, no sharp cut-off; inactive = mostly below about 26%
CYP2C9 inh – inhibitors of human CYP2C9 | P11712 | CYP2C9 Supersomes, luciferin-H conversion, luminescence | inhibition, % at 5 µM | 20% of 96,000 active | AID 777;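 active = blocking of liver enzyme CYP2C9 beyond about 50% at 5 µM, limit read from the data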
CYP2C9 act – activators of human CYP2C9. activation factor at 5 µM. recombinant CYP2C9, luciferin-H conversion, luminescence; stronger effect = higher value; factor 1 = untreated enzyme, 0 = blocked. 1.4% of 96,000 active. P11712;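 active = activation factor of 2 or more for CYP2C9 at a 5 µM dose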;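 also: 0 = sulfaphenazole-blocked wells and 1 = vehicle-only wells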
CYP2C19 activ – increases human CYP2C19 enzyme activity | P33261 | recombinant CYP2C19, luciferin-H EGE luminescence; stronger effect = higher value; 0 = fully inhibited enzyme, 1 = untreated enzyme | activation factor at 5 µM | 96,000 tested, under 10 active | AID 1025;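 active = activation factor of at least 2 at 5 µM in the primary screen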;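 also: 0 = wells with 2.5 mM tranylcypromine and 1 = vehicle-only wells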
The depositor's hits bear a star; x = no result shown. This is a sample that favours compounds with a hit; in the whole collection about 22% have one here.

SMILES	CYP2C19 inh	Measles CPE	CYP2C9 inh	CYP2C9 act	CYP2C19 activ
COc1ccc(OCC(=O)N2CCN(C(C)C)CC2)cc1	x	1.9	x	x	x
CN1CCN(C(=O)COc2ccc(S(=O)(=O)N(C)Cc3ccccc3)cc2)CC1	9.8	11.5	28.2	0.7	0.9
O=P(NS(=O)(=O)c1ccc(Cl)cc1)(Oc1ccccc1)Oc1ccccc1	x	9.0	x	x	x
O=C(Nc1ccc(Cl)cc1)Nc1nccs1	4.4	5.5	25.3	0.7	1
CCCCn1c(O)c(C(CC)=Nc2ccc(OCC)cc2)c(=O)[nH]c1=O	11.7	22.8	19.7	0.8	0.9
CCCc1nc2ccccc2c(=O)n1-c1cccc(OC)c1	51.2*	6.3	27.4	0.7	0.5
CN(C)c1ccc(CN2CC=C(c3ccc(F)cc3)CC2)cc1	62.0*	9.8	-6.9	1.1	0.4
CC(=NCCN1CCCCC1)c1c(O)n(-c2ccc(Cl)cc2)c(=O)[nH]c1=O	7.5	8.4	9.2	0.9	0.9
Cn1c(O)c(C(c2ccccn2)c2c(O)n(C)c(=S)n(C)c2=O)c(=O)n(C)c1=S	-7.8	4.3	1.5	1	1.1
CC(Cc1ccccc1)[n+]1cc(/N=C(\[O-])Nc2ccccc2)on1 (stereo not drawn)	31.0	1.7	72.1*	0.3	0.7
O=C(c1ccc2nc(-c3ccco3)c(-c3ccco3)nc2c1)N1CCC2(CC1)OCCO2	30.7	8.7	26.3	0.7	0.7
C=CCN1C(=O)/C(=C/c2cccs2)C(=O)NC1=S	x	4.8	x	x	x
O=c1cccc2n1CC1CC2CN(Cc2c(F)cccc2Cl)C1 (stereo not drawn)	98.7*	2.4	55.1*	0.4	0
CC(C)CC1C(C#N)=C(N)Oc2c1c(=O)oc1ccccc21 (stereo not drawn)	27.8	6.7	76.8*	0.2	0.7
COP(=O)(OC)C1(Nc2ccc(C)cc2)CCCCC1	83.0*	3.9	33.3	0.7	0.2
CN1CC=C(c2c[nH]c3ccccc23)CC1	x	23.7	x	x	x
COc1ccccc1N1C(=O)NC(=O)C(CCc2ccncc2)(CCc2ccncc2)C1=O	90.6*	14.9	69.3*	0.3	0.1
CCCC1(CCC)C(=O)NC(=NCc2ccccc2)NC1=O	20.6	12.9	37.2	0.6	0.8
CC(C)N1C(=O)/C(=C/C=C/c2ccco2)C(=O)N(Cc2ccco2)C1=O	-15.7	25.9*	5.3	0.9	1.2
COc1ccc(CCNCc2ccc(SC)cc2)cc1	81.2*	33.0	-2.9	1	0.2
Cc1ccc(S(=O)(=O)NP(=O)(Oc2ccccc2)Oc2ccccc2)cc1	12.7	5.0	78.5*	0.2	0.9
CC(=O)OC1(Cc2ccccc2)CN2CCC1c1ccccc12 (stereo not drawn)	74.3*	8.8	59.6*	0.4	0.3
CN(C)P1(N(C)C)=Nc2c(c(N)nn2C)C(c2ccccc2)=N1	19.0	17.9	6.1	0.9	0.8
Cc1c(C(=O)N2CCC3(CC2)OCCO3)oc2ccc(S(=O)(=O)N3CCOCC3)cc12	-7.4	19.1	-11.9	1.1	1.1
COc1ccc(C2C(C(=O)N3CCC4(CC3)OCCO4)CC(=O)N2c2ccc(OC)cc2)cc1 (stereo not drawn)	61.2*	24.9	48.2	0.5	0.4
SMILES	CYP2C19 inh	Measles CPE	CYP2C9 inh	CYP2C9 act	CYP2C19 activ
Cc1ccc(-n2c(/C=C/c3ccc4c(c3)OCO4)nc3ccccc3c2=O)cc1	x	26.1*	x	x	x
CCCCCCn1c(O)c(C=Nc2c(C)n(C)n(-c3ccccc3)c2=O)c(=O)[nH]c1=O	4.4	16.3	43.3	0.6	1
O=C(CF)NC(Nc1cccc2cccnc12)C(Cl)(Cl)Cl (stereo not drawn)	88.9*	0.4	40.6	0.6	0.1
COc1ccccc1N1C(=O)NC(=O)/C(=C/c2ccc3c4c(cccc24)CC3)C1=O	x	8.0	x	x	x
COc1cccc(CN2CCN(C(=O)COc3ccc4ccccc4c3)CC2)c1	40.2	2.8	-37.3	1.4	0.6
CCCCN1C(=O)C(C2c3ccccc3C(=O)N2Cc2ccccc2)C(=O)NC1=S (stereo not drawn)	18.4	5.5	54.0*	0.5	0.8
COC(=O)C1C2c3ccccc3OC1(C)N=c1s/c(=C/c3cnn(C)c3C)c(=O)n12 (stereo not drawn)	39.9	6.2	68.4*	0.3	0.6
CC(C(=O)Nc1ccc(Br)cc1C(=O)c1ccccc1)N1CCOCC1 (stereo not drawn)	60.6*	3.0	54.8*	0.5	0.4
CCCCc1nc2ccccc2c(=O)n1-c1ccccc1O	54.5*	13.7	24.4	0.8	0.5
CN1CCN(C(=O)COc2ccc3ccccc3c2Br)CC1	66.5*	14.5	-26.3	1.3	0.3
CCOC(=O)c1c(C)n(Cc2ccccc2)c2ccc(OCC(O)Cn3nc(C)cc3C)cc12 (stereo not drawn)	x	8.6	x	x	x
Fc1ccc(Cn2nnnc2C(c2ccc(Cl)cc2)N2CC=C(c3ccc(F)cc3)CC2)cc1 (stereo not drawn)	x	40.9*	x	x	x
O=C1NC(=O)[C@]2(Cc3ccccc3N3CCN(c4ccccc4)CC32)C(=O)N1c1ccccc1 (stereo partly drawn)	63.0*	4.2	91.4*	0.1	0.4
O=C1OCCN1P(=O)(c1ccccc1)c1ccccc1	3.8	13.3	3.2	1	1
C=COCCn1c(C)c(C(=O)OCC)c2cc(O)ccc21	85.3*	14.4	71.2*	0.3	0.1
O=P(Nc1ccccc1Cl)(c1ccccc1)c1nc2c(s1)CCCC2 (stereo not drawn)	15.9	11.6	24.7	0.8	0.8
CN1C(=O)NC(=O)C2(Cc3ccccc3N3CCOCC32)C1=O (stereo not drawn)	0.3	x	8.3	0.9	1
Cc1nc2cc(F)ccc2n1C1CCN(Cc2nnnn2CCc2ccccc2)CC1	62.2*	14.0	61.9*	0.4	0.4
CCCCn1c(O)c(C(CC)=Nc2ccc(OC)cc2OC)c(=O)[nH]c1=O	31.8	5.3	35.7	0.6	0.7
CC(=NCC1CCCO1)c1c(O)n(Cc2ccccc2)c(=O)[nH]c1=O (stereo not drawn)	13.9	36.2*	-6.7	1.1	0.9
O=C(O)C12C3CCCC1C32c1ccccc1 (stereo not drawn)	8.6	10.1	0.5	1	0.9
COc1ccc(C2SCC(=O)Nc3c2c(C)nn3-c2ccccc2)cc1 (stereo not drawn)	11.3	19.2	52.2*	0.5	0.9
O=C(c1ccc(CNS(=O)(=O)c2ccccc2)cc1)N1CCC2(CC1)OCCO2	x	8.1	x	x	x
O=C(c1ccncc1)C12CN3CN(CN(C3)C1)C2	2.4	12.5	7.4	0.9	1
CCc1nc2ccccc2c(=O)n1-c1ccc2ccccc2c1	93.4*	18.5	11.7	0.9	0.1
COc1ccc(-n2c(O)c(/C=C/C=Nc3ccccc3)c(=O)[nH]c2=O)cc1	x	18.6	x	x	x
